Assay results reported in the supplement of paper PMC11732987, “Enantioselective OTUD7B fragment discovery through chemoproteomics screening and high-throughput optimisation” (Communications Chemistry, 2025).

What was measured:
Test in all cases: log2 ratio of Biotin-Ahx-Ub-VS probe labelling (fragment/DMSO); higher = less target engagement (more negative = stronger competition), active = hit call of the paper (q ≤ 0.05, log2 ratio ≤ -1)
Details in all cases: compound concentration: 200 uM; treatment time: 3 h
[1] = biological target: T1, USP19 (UniProt O94966)
T1 sequence (whole entry): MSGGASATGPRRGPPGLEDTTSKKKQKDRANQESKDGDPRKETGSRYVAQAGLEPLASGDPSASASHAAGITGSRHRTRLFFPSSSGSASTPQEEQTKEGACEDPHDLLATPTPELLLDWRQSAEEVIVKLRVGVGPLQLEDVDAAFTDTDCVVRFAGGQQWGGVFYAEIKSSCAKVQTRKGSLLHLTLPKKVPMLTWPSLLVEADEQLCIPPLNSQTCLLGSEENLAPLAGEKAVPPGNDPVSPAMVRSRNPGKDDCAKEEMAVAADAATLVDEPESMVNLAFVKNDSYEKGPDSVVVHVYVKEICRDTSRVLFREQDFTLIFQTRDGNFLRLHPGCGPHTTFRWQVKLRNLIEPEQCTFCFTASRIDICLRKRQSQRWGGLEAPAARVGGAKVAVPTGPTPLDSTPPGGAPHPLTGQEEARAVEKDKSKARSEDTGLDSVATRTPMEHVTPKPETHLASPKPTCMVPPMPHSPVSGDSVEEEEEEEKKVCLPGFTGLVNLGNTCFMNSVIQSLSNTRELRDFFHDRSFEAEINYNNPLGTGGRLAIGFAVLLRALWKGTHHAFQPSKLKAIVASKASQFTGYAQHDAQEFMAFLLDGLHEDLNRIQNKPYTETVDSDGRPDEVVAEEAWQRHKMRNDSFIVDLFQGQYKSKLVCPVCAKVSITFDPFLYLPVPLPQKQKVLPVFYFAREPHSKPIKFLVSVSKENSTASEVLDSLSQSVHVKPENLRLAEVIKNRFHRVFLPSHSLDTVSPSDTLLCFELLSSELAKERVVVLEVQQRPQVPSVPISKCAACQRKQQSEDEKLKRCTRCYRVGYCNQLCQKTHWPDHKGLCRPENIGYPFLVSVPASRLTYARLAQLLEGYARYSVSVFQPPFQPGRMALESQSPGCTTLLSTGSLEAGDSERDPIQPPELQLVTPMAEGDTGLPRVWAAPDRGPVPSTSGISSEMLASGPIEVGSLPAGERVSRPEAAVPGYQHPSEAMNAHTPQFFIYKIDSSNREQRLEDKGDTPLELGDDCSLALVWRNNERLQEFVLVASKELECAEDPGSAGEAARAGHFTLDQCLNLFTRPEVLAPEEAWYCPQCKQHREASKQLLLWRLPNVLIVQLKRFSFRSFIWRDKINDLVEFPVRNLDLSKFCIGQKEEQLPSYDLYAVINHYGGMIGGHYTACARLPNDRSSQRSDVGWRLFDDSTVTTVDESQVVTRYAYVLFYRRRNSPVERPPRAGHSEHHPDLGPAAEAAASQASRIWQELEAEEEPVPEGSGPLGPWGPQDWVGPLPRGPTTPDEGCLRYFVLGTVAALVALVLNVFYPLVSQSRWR
Procedure, shortened: (§1)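 Labelled DUBs from HEK293T lysate were NeutrAvidin-enriched, digested with LysC and trypsin, and run by diaPASEF LC-MS/MS. Before that, each 495 µg sample in Tris/CHAPS/IGEPAL buffer with protease inhibitors was treated in triplicate with fragment at 200 µM or vehicle for 3 h, then with Biotin-Ahx-Ub-VS at 0.5 µM final for 1 h. Values are average log2 ratios of fragment over vehicle by unpaired t-test, based on global-median-normalised Spectronaut label-free quantities from proteins with ≥2 unique peptides.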

[2] = biological target: USP24 (UniProt Q9UPU5)
Chain of USP24 (Q9UPU5 whole entry): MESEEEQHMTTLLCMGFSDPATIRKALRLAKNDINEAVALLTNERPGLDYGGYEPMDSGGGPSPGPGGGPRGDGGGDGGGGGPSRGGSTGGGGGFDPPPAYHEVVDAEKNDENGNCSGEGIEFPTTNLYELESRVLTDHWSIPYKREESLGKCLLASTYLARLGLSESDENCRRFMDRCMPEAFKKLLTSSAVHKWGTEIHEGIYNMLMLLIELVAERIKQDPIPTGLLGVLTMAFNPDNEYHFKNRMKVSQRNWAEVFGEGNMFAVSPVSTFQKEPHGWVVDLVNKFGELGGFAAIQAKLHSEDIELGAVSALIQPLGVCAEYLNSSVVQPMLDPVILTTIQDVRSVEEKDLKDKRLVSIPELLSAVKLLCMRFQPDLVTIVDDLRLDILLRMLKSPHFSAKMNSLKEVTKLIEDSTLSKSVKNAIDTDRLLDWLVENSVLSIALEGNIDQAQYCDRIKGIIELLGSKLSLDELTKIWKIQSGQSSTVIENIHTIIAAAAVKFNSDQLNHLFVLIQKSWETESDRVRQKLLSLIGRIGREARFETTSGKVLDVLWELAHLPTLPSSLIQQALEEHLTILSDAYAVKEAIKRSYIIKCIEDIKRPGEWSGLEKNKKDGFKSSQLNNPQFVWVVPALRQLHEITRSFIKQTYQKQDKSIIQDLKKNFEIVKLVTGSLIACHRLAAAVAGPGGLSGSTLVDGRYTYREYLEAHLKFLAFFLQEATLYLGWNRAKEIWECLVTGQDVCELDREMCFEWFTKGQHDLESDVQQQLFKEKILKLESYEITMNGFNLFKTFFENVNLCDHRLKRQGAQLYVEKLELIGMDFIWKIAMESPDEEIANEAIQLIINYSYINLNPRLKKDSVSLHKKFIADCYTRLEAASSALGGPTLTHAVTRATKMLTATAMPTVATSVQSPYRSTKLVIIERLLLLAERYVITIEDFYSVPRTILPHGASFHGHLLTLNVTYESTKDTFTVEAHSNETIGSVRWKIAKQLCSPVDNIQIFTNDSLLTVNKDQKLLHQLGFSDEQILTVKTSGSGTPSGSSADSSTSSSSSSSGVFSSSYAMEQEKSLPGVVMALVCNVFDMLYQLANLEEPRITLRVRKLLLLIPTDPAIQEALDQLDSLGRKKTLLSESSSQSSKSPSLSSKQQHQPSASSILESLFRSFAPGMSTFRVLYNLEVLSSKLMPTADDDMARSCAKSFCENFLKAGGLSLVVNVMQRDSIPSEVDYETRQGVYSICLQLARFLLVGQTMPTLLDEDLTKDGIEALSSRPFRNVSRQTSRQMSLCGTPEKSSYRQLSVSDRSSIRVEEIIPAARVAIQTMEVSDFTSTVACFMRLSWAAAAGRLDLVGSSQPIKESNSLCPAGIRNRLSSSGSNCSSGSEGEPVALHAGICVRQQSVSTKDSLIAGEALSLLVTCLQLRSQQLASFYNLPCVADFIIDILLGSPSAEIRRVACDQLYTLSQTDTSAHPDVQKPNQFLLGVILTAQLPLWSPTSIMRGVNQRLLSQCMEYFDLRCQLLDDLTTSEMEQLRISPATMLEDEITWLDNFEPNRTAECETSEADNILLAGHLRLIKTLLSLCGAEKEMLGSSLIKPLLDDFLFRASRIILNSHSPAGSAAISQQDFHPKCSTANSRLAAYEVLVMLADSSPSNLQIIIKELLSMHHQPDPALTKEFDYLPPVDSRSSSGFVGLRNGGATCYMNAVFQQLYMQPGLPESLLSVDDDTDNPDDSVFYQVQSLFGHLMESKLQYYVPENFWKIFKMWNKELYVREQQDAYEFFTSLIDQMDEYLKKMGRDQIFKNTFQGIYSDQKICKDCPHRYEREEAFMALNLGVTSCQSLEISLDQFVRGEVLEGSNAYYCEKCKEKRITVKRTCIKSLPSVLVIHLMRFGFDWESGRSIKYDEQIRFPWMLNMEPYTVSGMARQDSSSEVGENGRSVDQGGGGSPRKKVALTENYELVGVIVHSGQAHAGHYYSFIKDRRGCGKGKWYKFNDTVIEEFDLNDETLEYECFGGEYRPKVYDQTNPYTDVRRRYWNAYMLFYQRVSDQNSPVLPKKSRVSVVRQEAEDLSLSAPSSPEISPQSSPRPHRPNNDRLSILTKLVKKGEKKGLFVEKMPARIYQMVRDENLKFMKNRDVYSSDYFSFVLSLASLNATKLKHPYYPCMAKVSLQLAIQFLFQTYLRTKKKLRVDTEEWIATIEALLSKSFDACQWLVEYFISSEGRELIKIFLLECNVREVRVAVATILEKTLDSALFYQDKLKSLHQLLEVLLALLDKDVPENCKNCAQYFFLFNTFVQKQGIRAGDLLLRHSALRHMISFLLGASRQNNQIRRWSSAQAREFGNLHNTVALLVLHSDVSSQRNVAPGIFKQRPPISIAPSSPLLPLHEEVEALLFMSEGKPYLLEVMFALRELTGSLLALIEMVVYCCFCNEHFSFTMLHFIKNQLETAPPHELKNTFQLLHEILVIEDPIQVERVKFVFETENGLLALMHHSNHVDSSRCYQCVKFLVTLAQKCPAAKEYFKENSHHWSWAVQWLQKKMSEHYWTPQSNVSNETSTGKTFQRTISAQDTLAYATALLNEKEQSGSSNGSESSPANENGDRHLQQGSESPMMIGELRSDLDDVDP
Procedure, shortened: as §1

[3] = biological target: T2, USP25 (UniProt Q9UHP3)
T2 sequence (whole entry): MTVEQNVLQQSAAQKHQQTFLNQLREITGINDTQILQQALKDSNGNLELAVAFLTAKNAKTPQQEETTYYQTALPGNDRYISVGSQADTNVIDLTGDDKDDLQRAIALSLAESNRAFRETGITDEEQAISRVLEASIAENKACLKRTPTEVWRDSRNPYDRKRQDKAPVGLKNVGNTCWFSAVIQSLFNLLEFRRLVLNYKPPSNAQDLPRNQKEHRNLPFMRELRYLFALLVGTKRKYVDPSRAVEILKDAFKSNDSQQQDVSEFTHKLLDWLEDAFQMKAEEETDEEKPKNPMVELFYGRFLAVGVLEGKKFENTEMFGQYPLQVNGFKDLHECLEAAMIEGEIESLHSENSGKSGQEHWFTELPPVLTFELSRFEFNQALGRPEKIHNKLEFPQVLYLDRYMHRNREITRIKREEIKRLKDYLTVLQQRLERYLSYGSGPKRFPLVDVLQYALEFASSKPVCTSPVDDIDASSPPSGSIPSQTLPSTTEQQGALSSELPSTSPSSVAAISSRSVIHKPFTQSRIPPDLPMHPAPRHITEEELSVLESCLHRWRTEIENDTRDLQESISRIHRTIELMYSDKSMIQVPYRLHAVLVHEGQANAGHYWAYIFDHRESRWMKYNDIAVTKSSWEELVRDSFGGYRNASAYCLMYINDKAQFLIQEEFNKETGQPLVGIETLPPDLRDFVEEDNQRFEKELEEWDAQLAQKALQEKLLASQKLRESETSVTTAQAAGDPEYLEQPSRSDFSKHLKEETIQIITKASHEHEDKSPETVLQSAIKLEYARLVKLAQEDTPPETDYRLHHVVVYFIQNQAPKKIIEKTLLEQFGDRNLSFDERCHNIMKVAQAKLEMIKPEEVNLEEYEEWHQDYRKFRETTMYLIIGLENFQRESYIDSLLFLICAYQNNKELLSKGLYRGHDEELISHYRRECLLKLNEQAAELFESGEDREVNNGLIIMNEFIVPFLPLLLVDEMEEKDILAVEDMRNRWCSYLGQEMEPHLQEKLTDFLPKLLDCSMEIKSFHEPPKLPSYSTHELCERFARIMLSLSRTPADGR
Procedure, shortened: as §1

[4] = biological target: T3, USP28 (UniProt Q96RU2)
T3 sequence (whole entry): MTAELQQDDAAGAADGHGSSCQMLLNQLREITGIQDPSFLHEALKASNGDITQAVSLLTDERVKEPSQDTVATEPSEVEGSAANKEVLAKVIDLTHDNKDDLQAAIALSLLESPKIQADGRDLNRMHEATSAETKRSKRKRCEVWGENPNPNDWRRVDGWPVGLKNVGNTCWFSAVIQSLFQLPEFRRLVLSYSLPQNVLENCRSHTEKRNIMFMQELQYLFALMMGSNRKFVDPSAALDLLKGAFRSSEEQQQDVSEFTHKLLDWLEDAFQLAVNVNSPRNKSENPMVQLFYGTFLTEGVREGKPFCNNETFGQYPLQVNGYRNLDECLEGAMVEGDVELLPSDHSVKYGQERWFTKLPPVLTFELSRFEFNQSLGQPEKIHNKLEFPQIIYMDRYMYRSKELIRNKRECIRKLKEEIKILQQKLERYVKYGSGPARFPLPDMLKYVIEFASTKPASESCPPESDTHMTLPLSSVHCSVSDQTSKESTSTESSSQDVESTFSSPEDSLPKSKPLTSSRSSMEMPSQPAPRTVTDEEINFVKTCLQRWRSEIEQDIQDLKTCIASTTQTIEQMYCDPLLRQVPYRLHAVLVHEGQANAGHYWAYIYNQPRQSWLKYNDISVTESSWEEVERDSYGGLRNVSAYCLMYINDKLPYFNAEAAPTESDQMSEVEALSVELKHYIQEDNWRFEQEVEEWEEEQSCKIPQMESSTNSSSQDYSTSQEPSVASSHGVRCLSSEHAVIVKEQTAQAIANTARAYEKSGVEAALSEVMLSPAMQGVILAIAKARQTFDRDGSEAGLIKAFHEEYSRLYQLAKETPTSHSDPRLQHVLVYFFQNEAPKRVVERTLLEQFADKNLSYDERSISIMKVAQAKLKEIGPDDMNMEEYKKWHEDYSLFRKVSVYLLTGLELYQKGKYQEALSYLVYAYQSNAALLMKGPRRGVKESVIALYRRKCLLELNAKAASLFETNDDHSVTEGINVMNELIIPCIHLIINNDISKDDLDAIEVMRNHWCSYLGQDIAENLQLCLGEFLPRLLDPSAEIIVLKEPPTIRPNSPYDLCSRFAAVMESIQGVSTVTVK
Procedure, shortened: as §1

Measured: log2 ratio of Biotin-Ahx-Ub-VS probe labelling

C/C(=C\CNC(=O)CCl)c1cnn(C)c1.Cl
inactive: [1] -0.404 | [2] -0.203 | [3] -0.578 | [4] -0.395
